# Rows were chosen to be rich in hits. Some 3.1% of all compounds tested hit in one or more screens of this group.
# DRD3 antagonist = D3 dopamine receptor (human) antagonism; D3R cells, DiscoveRx beta-arrestin luminescence, antagonist mode; active compounds read low; max response, negative = inhibition, %; hit rate 2.5% among 360,000; AID 652054; in the data active means max response below about -50%; inconclusive means no clear call, values can overlap the other calls; further: on the % scale 0 is the no-effect control and ±100 the full control effect
# Target sequence (P35462 whole entry, looked up): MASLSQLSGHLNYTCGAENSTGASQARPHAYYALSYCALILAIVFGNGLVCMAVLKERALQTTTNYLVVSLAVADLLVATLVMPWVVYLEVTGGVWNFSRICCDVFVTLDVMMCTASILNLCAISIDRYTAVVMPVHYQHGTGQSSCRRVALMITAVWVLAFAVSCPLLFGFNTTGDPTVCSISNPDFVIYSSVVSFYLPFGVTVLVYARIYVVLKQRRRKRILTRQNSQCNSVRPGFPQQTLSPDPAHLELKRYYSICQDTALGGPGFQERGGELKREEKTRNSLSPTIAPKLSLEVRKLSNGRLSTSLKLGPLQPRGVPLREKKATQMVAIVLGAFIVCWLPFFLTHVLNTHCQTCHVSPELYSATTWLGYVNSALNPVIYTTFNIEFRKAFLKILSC
#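 Cells expressing the human receptor were seeded at 1500 cells/well, incubated overnight at 37 degrees C in 5% CO2, then exposed to library compounds with dopamine controls for 90 minutes at 37 degrees C before luminescent detection.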
# D3 ag = activates the human D3 dopamine receptor; P35462; D3R DiscoveRx beta-arrestin cells, luminescence, 90 min; max activation, %; hit rate 0.58% among 410,000; AID 652048; in the data active means max activation above about 30%; further: 0% is about no effect
#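 Cells at 1500/well, incubated overnight, then treated with pinned compounds (dopamine as control) for 90 min at 37 degrees C. DiscoveRx reagent added for 30 - 60 minutes at room temperature; luminescence read.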
# uPA generation = blocks generation of uPA at the cell surface | hit rate 0.31% among 330,000 | Potency, µM (highest dose often 38.3 µM), without a hit: at the top dose activity change, negative = inhibition, hits mostly inhibitors | cell surface uPA generation assay, qHTS; active means well fitted inhibition curve with a large enough effect; inconclusive means small, poorly fitted or top-dose-only effect; inactive means no such curve, though single readings can be large or run the other way; tested in mouse RAW 264.7 cells; further: potency means the concentration at half of the fitted maximal effect; on the % scale 0 is the no-effect control and ±100 the full control effect; nearly all actives have a fitted effect of over 55% in size
# RGS4 inh = blocks human RGS4-accelerated GTP hydrolysis | P49798 | Transcreener GDP fluorescence polarization, RGS4-accelerated GTP hydrolysis | Potency, µM (series often up to 114 µM), for the others: at the highest dose activity change, negative = inhibition, actives largely listed as inhibitors | hit rate 0.039% among 390,000; active means well fitted inhibition curve with a large enough effect; inconclusive means small, poorly fitted or top-dose-only effect; inactive means no such curve, though single readings can be large or run the other way; further: potency means the concentration at half of the fitted maximal effect; on the % scale 0 is the no-effect control and ±100 the full control effect; nearly all actives have a fitted effect of over 75% in size
# Target sequence (P49798 whole entry, looked up): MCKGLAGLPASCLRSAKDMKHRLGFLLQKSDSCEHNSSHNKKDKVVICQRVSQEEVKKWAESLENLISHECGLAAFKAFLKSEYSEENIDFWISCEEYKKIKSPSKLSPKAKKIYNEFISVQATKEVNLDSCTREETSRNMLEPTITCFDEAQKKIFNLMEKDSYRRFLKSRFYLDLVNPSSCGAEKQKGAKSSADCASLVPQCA
#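 MLSMR compounds (23 nl, pin-transferred) preincubated 10 min at room temperature with a 500nM (2x) first reagent, then RGS4 at 900nM (2x) plus Transcreener GDP mix added; fluorescence polarization (620/688 nm) read before and after 90 min at 30 °C.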
# Numbers without * were called inactive; i = inactive; ? = inconclusive; · = no result given; [ ] = dose if it differs, or a comment.
SMILES,DRD3 antagonist,D3 ag,uPA generation,RGS4 inh
CCOP(=S)(OCC)SCSc1ccc(Cl)cc1,·,48*,·,·
COc1ccc2nc(NC(=O)c3nc(S(=O)(=O)Cc4cccc(C)c4)ncc3Cl)sc2c1,·,-17,·,?
N#CC(C#N)=Cc1ccc(C=C(C#N)C#N)cc1,-8,-5,-3%,?
Fc1ccc2c(c1)nnn2C1CCN(Cc2nnnn2CCc2ccccc2)CC1,-75*,-9,3%,-7%
COc1cc2c(cc1OC)-c1c(OC)c(OC)cc3c1[C@H](C2)N(C)CC3,-59*,-41,?,-18%
Cc1ccc(C(=O)N[C@@H](C)CN2C3=NC[C@H](Cc4ccccc4)N3C[C@H]2Cc2ccc(O)cc2)cc1Br,-27,-23,?,4%
CCN1C[C@@]2(COC)C3[C@@H](OC)C4[C@@H]1C3([C@@H]1C[C@]3(O)[C@H](OC(=O)c5ccccc5)[C@@H]1[C@]4(OC(C)=O)[C@@H](O)[C@@H]3OC)[C@H](OC)C[C@H]2O,·,·,·,6%[56.9 µM]
CC1CCCN(CC(=O)N2CCCc3ccccc32)C1 (configuration not stated),-57*,-35,7%,-5%
Cc1cccc(C)c1-n1nnnc1C(c1cccc2ccccc12)N1CCC(n2c(=O)[nH]c3ccccc32)CC1 (configuration not stated),5,-4,·,·
O=c1oc(C2(O)CCCCC2)cc2ccc(-c3ccc4[nH]ccc4c3)cc12,-29,-13,?,-6%
C[n+]1c(-c2ccccc2)cc(CCCCc2cc(-c3ccccc3)[n+](C)c(-c3ccccc3)c2)cc1-c1ccccc1,-73*,-22,-4%,-10%
COc1cc(Br)cc(CN2CCN(C)CC2)c1O,?,-57,·,-8%
c1ccc(C(OCCN2CCN(c3ncccn3)CC2)c2ccccc2)cc1,-116*,-12,-4%,19%
N[C@@H](Cc1ccc(Oc2cc(I)c(O)c(I)c2)c(I)c1)C(=O)O,·,-11,·,·
CN(C(=O)Cc1ccc(Cl)c(Cl)c1)[C@H](CN1CCCC1)c1cccc(N=C=S)c1,·,·,·,-171%[56.9 µM]
COc1ccccc1N1CCN(Cc2ccccc2)CC1,-113*,-5,0%,3%
COc1cc(C)c(CN2CCN(c3ccccc3)CC2)cc1C,-65*,-52,·,25%
CCCCN1CCC(O)(c2ccccc2)C(C(=O)c2ccccc2)C1 (configuration not stated),-65*,-10,-4%,-21%
COC(=O)N1C(=O)[C@@](Cc2ccccc2)(c2ccccc2)N1C(=O)OC,-19,-13,?,-39%
C/C=C1/CN2CC[C@]34C(=C(C=O)[C@H]1C[C@@H]23)Nc1ccccc14,·,·,·,i
O=C(c1ccccc1)c1cn(CC(=O)N2CCCc3ccccc32)c2ccccc12,19,-1,4%,11%
CCCC[C@@H](CNC)NC[C@H](Cc1ccc(O)cc1)NCCc1ccc(OCC)cc1,-21,-26,?,15%
CCOC(=O)C1(c2ccccc2)CCN(CCC(=O)Nc2ccc(C(=O)OC)cc2)CC1,-51*,-19,?,7%
COC(=O)C1=C(c2cc3ccccc3o2)C[C@@H]2CC[C@H]1N2C(=O)NCCCOC(C)C,8,-1,-2%,1%
C=C1C(=O)OC2CC(C)C3C=CC(=O)C3(C)C(O)C12 (configuration not stated),-75*,-26,-6%,?
SMILES,DRD3 antagonist,D3 ag,uPA generation,RGS4 inh
COc1ccc(CC(=O)N(CCN(C)C)CC2CCCN(Cc3ccccc3F)C2)cc1 (configuration not stated),-6,-9,-9%,9%
CCN(CC)CCO[C@H]1CC[C@@]2(C)C(=CC[C@@H]3[C@@H]2CC[C@]2(C)C(=O)CC[C@@H]32)C1,·,34*,·,·
COc1ccc2c3c1OC1C(O)C=CC4[C@@H](C2)N(C)CC[C@]314 (some centres not stated),-13,0,-4%,-5%
CN1C2CCC1C(COC(=O)c1ccccc1)C(O)C2 (configuration not stated),3,3,-6%,7%[56.9 µM]
COc1ccccc1C1c2[nH]c3ccccc3c2C[C@H]2C(=O)N(C3CCN(Cc4ccccc4)CC3)CC(=O)N12 (some centres not stated),-23,-10,?,-27%
COc1ccc([C@H]2CC(=O)C=C(c3c(OC)cccc3OC)C2)cc1,-15,-44,2.2µM*,12%
NC(N)=N/N=C/c1ccc(N2CCOCC2)cc1,25,1,7.9µM*,-1%[56.9 µM]
C=C1C(=O)O[C@H]2C[C@@H](C)[C@@H]3C=CC(=O)[C@@]3(C)C[C@H]12,-66*,-3,49%,-5%
CCOC(=O)c1cc2ccccc2n1C1CCN(Cc2ccccc2)CC1,-116*,-15,·,·
CCCCOC(=O)C1=C(N)OC2=C(C(=O)CCC2)[C@]12C(=O)N(C)c1ccccc12,-54*,8,0%,18%
Cc1nonc1OCCNCCNc1ccc([N+](=O)[O-])c2cccnc12,-63*,-12,1%,-6%
Cn1c(=O)oc2cc(NC(=O)CCl)ccc21,-11,-2,?,7%[56.9 µM]
CC(C)n1cnc2c(C(=O)N[C@H]3CN4CCC3CC4)cc(Cl)cc21,·,·,·,4.7µM*
O=C(COC(=O)Cc1ccccc1)Nc1ccc(SC(F)F)cc1,-7,-6,6%,-3%
ClC1=C(Cl)[C@]2(Cl)[C@@H]3[C@@H]4C[C@@H]([C@H]5O[C@@H]45)[C@@H]3[C@@]1(Cl)C2(Cl)Cl,·,-6,·,·
CN(C)S(=O)(=O)N1CCC(Oc2cccc(C(=O)NCCC3=CCCCC3)c2)CC1,1,-1,?,-5%
Fc1ccc2c(c1)nnn2C1CCN(Cc2ccccc2)CC1,-78*,-9,-1%,-9%
CN(C)c1ccc(/C=C(\Cl)c2nc3ccccc3s2)cc1,-1,-22,10µM*,-11%
COc1ccc(-c2nc(C(N)=O)c3[nH]c(=O)n(-c4ccccc4OC)c3n2)c(OC)c1,-5,-8,11µM*,26%
CCCN1C[C@H](C)N([C@H](c2ccc(C(=O)N(CC)CC)cc2)c2cccc(OC)c2)C[C@H]1C,·,·,·,-68%[56.9 µM]
O=C(CCN1CCOCC1)Nc1ccc(Br)cc1C(=O)c1ccccc1,0,-5,-23%,-5%
COC(=O)C1=C(c2cc3ccccc3o2)C[C@@H]2CC[C@H]1N2C(=O)NCc1ccccc1,-50*,6,-26%,-5%
CCN(CC)CCO[C@H]1CC[C@@]2(C)C(=CC[C@@H]3[C@H]2CC[C@]2(C)C(=O)CC[C@H]32)C1,·,·,·,-2%[56.9 µM]
CC1CCC/C=C/C2CC(O)CC2C(O)/C=C/C(=O)O1 (configuration not stated),-8,1,-16%,-15%

# Assay outcomes: PubChem BioAssay, National Center for Advancing Translational Sciences (NCATS)
